# Over roughly 33,000 sequences, “normalized occupancy” has its median near 0.075; the highest 2% begin near 0.095. Many of the other results were omitted from the sample, so the highest values are more common in it than they were.
# Molecular target: MaxL homodimer (Homo sapiens, UniProt P61244 1-160)
# Test: universal protein-binding microarray (PBM); PBS-based mixture, 10 nM His-tagged protein dimer, 2% milk, 200 ng/uL BSA, 50 ng/uL salmon testes DNA, 0.02% TX-100; detection with Alexa 488 anti-His antibody;; high values mean tight binding
# Details: protein: recombinant; tags: C-terminal His-tag (pET21a); chain copies: 2; dsDNA, one strand shown
# Outline: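 Agilent 4 x 44 K arrays carrying the 'all 10-mer' universal design were incubated with His-tagged protein dimer at 10 nM. Protein that bound was tagged using fluorophore-conjugated anti-His antibody at 10 ng/μL, and a GenePix 4400A scanned the arrays to give an intensity for every 8-mer. Each binding occupancy value expresses an intensity relative to the top-ranked intensity.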
# Chain of MaxL homodimer (P61244 whole entry): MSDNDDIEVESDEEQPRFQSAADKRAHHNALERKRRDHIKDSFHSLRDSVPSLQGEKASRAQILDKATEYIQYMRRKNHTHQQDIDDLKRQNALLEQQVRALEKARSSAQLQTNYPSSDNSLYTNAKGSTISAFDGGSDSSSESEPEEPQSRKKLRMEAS
row,Sequence,binding signal
1,CATGGCTA,0.0864 normalized occupancy
2,GAAGTTAC,0.0721 normalized occupancy
3,ACACGTGC,0.567 normalized occupancy
4,AACACATG,0.138 normalized occupancy
5,ATCATGGA,0.0834 normalized occupancy
6,ACTGACGA,0.0719 normalized occupancy
7,GTAGGCTA,0.0748 normalized occupancy
8,ACGCGCCC,0.0753 normalized occupancy
9,GACGTTAC,0.0746 normalized occupancy
10,AACGCGAA,0.0761 normalized occupancy
11,CCGTCCTC,0.0798 normalized occupancy
12,CACCCATG,0.1 normalized occupancy
13,ACGTGGAC,0.106 normalized occupancy
14,GCGTGACA,0.103 normalized occupancy
15,GCGTGATA,0.1 normalized occupancy
16,TATTCCGA,0.072 normalized occupancy
17,ATGACTAC,0.0811 normalized occupancy
18,GATGCTGC,0.078 normalized occupancy
19,CCGAGTGC,0.0748 normalized occupancy
20,CCAATTCG,0.0738 normalized occupancy
21,ACATGAAC,0.0866 normalized occupancy
22,CACTTCGG,0.0755 normalized occupancy
23,CTGTTATC,0.078 normalized occupancy
24,GAACGCTA,0.0771 normalized occupancy
25,AACGCTGA,0.0816 normalized occupancy

row,Sequence,binding signal
1,CCAGGTCG,0.0731 normalized occupancy
2,ACAAATTG,0.0753 normalized occupancy
3,TATTACAA,0.0802 normalized occupancy
4,AGCACGTC,0.081 normalized occupancy
5,ATACATGC,0.104 normalized occupancy
6,GAGAGCAC,0.0743 normalized occupancy
7,ACCACCTC,0.0834 normalized occupancy
8,GCAGGTAA,0.0753 normalized occupancy
9,CAGTAATA,0.0775 normalized occupancy
10,CTATTGTC,0.079 normalized occupancy
11,CACGTGCC,0.521 normalized occupancy
12,ACACCAAG,0.0798 normalized occupancy
13,ATCGTGCG,0.0851 normalized occupancy
14,AGAAACCC,0.0744 normalized occupancy
15,GCAATCAC,0.0763 normalized occupancy
16,ACCCTGCA,0.0751 normalized occupancy
17,CTCCCTCC,0.0789 normalized occupancy
18,CATGCCCA,0.0953 normalized occupancy
19,GAATTCTA,0.0768 normalized occupancy
20,ACGTTCGA,0.0752 normalized occupancy
21,AGTACACA,0.0858 normalized occupancy
22,AGCTGTTA,0.0759 normalized occupancy
23,AGACATTG,0.0768 normalized occupancy
24,CACATGCG,0.159 normalized occupancy
25,ACGATTTC,0.0741 normalized occupancy

row,Sequence,binding signal
1,CAATTCTA,0.0752 normalized occupancy
2,CAAGTGTC,0.0772 normalized occupancy
3,CACGCGAA,0.105 normalized occupancy
4,CCCCTTTC,0.0738 normalized occupancy
5,AATGTGGC,0.0898 normalized occupancy
6,CAACGTTG,0.083 normalized occupancy
7,AACTCATC,0.0815 normalized occupancy
8,AGTGTCAT,0.0822 normalized occupancy
9,GGGTCTAC,0.0725 normalized occupancy
10,ACATATGC,0.0976 normalized occupancy
11,CCGTGCAC,0.0816 normalized occupancy
12,CATGCGCG,0.11 normalized occupancy
13,GCATGCGA,0.119 normalized occupancy
14,ACCACGTC,0.0945 normalized occupancy
15,AGCATCCC,0.077 normalized occupancy
16,ACGCGTCG,0.0769 normalized occupancy
17,CCACGCTC,0.0965 normalized occupancy
18,CGTATGAC,0.0817 normalized occupancy
19,CATTCAGC,0.0725 normalized occupancy
20,ACATACAG,0.0868 normalized occupancy
21,AGATGCCC,0.0786 normalized occupancy
22,AAATGCTG,0.0762 normalized occupancy
23,AAGTGATT,0.0761 normalized occupancy
24,AGGTCTCA,0.074 normalized occupancy
25,CATCACGC,0.0961 normalized occupancy

row,Sequence,binding signal
1,AATGTTCC,0.0722 normalized occupancy
2,GCGTGGTA,0.111 normalized occupancy
3,CATCCCAG,0.0743 normalized occupancy
4,ATCCACAG,0.078 normalized occupancy
5,AATGCTCA,0.0829 normalized occupancy
6,GGTTCTAC,0.0735 normalized occupancy
7,CAGTGCTC,0.0745 normalized occupancy
8,GCATATGC,0.0998 normalized occupancy
9,CATCGTGG,0.0917 normalized occupancy
10,CCGTGCAA,0.078 normalized occupancy
11,CTACGCGC,0.0727 normalized occupancy
12,CACGTCGC,0.0825 normalized occupancy
13,CTCATGCC,0.0954 normalized occupancy
14,TTAATGAA,0.0772 normalized occupancy
15,AGGTGCTC,0.0817 normalized occupancy
16,CATGCATG,0.121 normalized occupancy
17,ACCATTAG,0.0781 normalized occupancy
18,ACCGCATG,0.146 normalized occupancy
19,ATCGTGTC,0.0864 normalized occupancy
20,AACGCTTC,0.0768 normalized occupancy
21,CAGGTGCC,0.0785 normalized occupancy
22,GTCCACAA,0.0768 normalized occupancy
23,CTTTGACC,0.0868 normalized occupancy
24,GGCATGGA,0.0929 normalized occupancy
25,ATGTGGGC,0.0919 normalized occupancy

row,Sequence,binding signal
1,ACATGAGG,0.108 normalized occupancy
2,GAGATCCC,0.0743 normalized occupancy
3,AACACGCA,0.0915 normalized occupancy
4,AAGTGTCT,0.073 normalized occupancy
5,AACATGAG,0.0999 normalized occupancy
6,TCAATAGA,0.0745 normalized occupancy
7,CGCGTGCC,0.118 normalized occupancy
8,CGCGTGTA,0.123 normalized occupancy
9,CATGTGAA,0.127 normalized occupancy
10,TACGCATA,0.0842 normalized occupancy
11,CGTGTGCA,0.0981 normalized occupancy
12,GCATGTAA,0.0836 normalized occupancy
13,TCACTTAA,0.078 normalized occupancy
14,CTATGGGC,0.0769 normalized occupancy
15,GAGTTGCC,0.0729 normalized occupancy
16,GTTTCGCA,0.0757 normalized occupancy
17,AATGGTTA,0.0807 normalized occupancy
18,ACGTGCCC,0.0948 normalized occupancy
19,ACACGTCC,0.08 normalized occupancy
20,AGTGCTCA,0.0761 normalized occupancy
21,AAACGTCG,0.0737 normalized occupancy
22,CTTCGCTA,0.0727 normalized occupancy
23,AATGTGTC,0.095 normalized occupancy
24,ACCACCTG,0.106 normalized occupancy
25,ACATGACG,0.0854 normalized occupancy

row,Sequence,binding signal
1,TCATGCCA,0.0861 normalized occupancy
2,GAATGTGA,0.0817 normalized occupancy
3,ACAACATG,0.0952 normalized occupancy
4,CCAATTGG,0.0757 normalized occupancy
5,GACATGCA,0.0909 normalized occupancy
6,GCATAAGA,0.0799 normalized occupancy
7,CCACGCGA,0.131 normalized occupancy
8,GATGGCCA,0.0755 normalized occupancy
9,AGGACATA,0.0758 normalized occupancy
10,GCATGTCC,0.0929 normalized occupancy
11,CTCGTGTA,0.103 normalized occupancy
12,AGCACGAT,0.0857 normalized occupancy
13,CCGTGTGA,0.0836 normalized occupancy
14,CCGCATCA,0.0853 normalized occupancy
15,ACGTGTCT,0.0997 normalized occupancy
16,AAGTGCAG,0.0763 normalized occupancy
17,ATGTACAA,0.0815 normalized occupancy
18,ACGCGTTC,0.0785 normalized occupancy
19,GAATGGTA,0.08 normalized occupancy
20,AATTCCGA,0.0729 normalized occupancy
21,ACAGATCT,0.0745 normalized occupancy
22,CATGCTGC,0.122 normalized occupancy
23,TACATGCA,0.0895 normalized occupancy
24,ATGCACGC,0.111 normalized occupancy
25,TAGAACAA,0.0771 normalized occupancy

row,Sequence,binding signal
1,TATGCATA,0.0811 normalized occupancy
2,CTACGTGA,0.0799 normalized occupancy
3,CCCATACG,0.0864 normalized occupancy
4,CATGACCA,0.0957 normalized occupancy
5,ACATGTCA,0.0911 normalized occupancy
6,CCTTGTCC,0.0743 normalized occupancy
7,AGCATGCC,0.112 normalized occupancy
8,TAGCATCA,0.0821 normalized occupancy
9,GATCTTGC,0.0794 normalized occupancy
10,AGCACACG,0.0942 normalized occupancy
11,CAAATGAC,0.0825 normalized occupancy
12,CGTATGCC,0.0784 normalized occupancy
13,ATGCATAG,0.0814 normalized occupancy
14,AAGCCATC,0.0756 normalized occupancy
15,AGTGCGCA,0.076 normalized occupancy
16,CCTAGTGC,0.0733 normalized occupancy
17,ACCACATG,0.192 normalized occupancy
18,ACACAGAG,0.0759 normalized occupancy
19,CCATATGA,0.0926 normalized occupancy
20,CGCATGAA,0.0861 normalized occupancy
21,ATGACATC,0.0827 normalized occupancy
22,GACGCCTC,0.0726 normalized occupancy
23,ACAACTAA,0.0755 normalized occupancy

# Reference: publication PMC4242493, “Sequence specificity incompletely defines the genome-wide occupancy of Myc”
